Details in all cases: modulator concentration 10 µM
Assay [1] concerns RAW-Dual (murine macrophage reporter line). Briefly: NF-kB reporter (SEAP) activity fold change vs agonist alone; higher = enhanced NF-kB activity. The method, boiled down: (§1)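 Overnight stimulation with a PRR agonist followed pre-incubation for 1 hour at 37 °C with compound at 10 μM final. This was done in RAW-Dual murine macrophage reporter cells seeded at 50 000 per well in 384-well plates. NF-κB (SEAP, QUANTI-Blue absorbance at 620 nm) and IRF (Lucia luciferase, QUANTI-Luc luminescence) were read from the supernatant. Each reporter's fold change relative to the mean agonist-only control on the same plate was averaged over replicate plates.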

Assay [2] shares this test system. Briefly: IRF reporter (Lucia luciferase) activity fold change vs agonist alone; higher = enhanced IRF activity. In a few lines: as §1
Assay [3] has the same test system. Briefly: viability score (confluency relative to resting cells, overnight) (fraction); higher = more viable, active = viable (0.7 or more). The method, boiled down:
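Confluency was the readout: RAW-Dual macrophages were imaged with IncuCyte after an overnight exposure to compound at 10 μM final. IncuCyte software produced two masks over all imaged wells. The viability score expresses confluency against resting cells, and both masks had to exceed 70% of resting cells for a compound to meet the cutoff.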

The mark [4] stands for this setting: agonist: CpG ODN 1826 0.5 ug/mL.

± gives the standard deviation.

On to `COCCOC(=O)C1=C(C)NC(=S)NC1c1ccccc1OC` (stereo unspecified), for which the NF-kB reporter in assay [1] (setting [4]) is 1.03 ± 0.098; in assay [1] (agonist: LPS 0.1 ug/mL) it was 0.995 ± 0.056; in assay [1] (agonist: MPLA […]), 0.956 ± 0.11. Further, the IRF reporter in assay [2] (agonist: 3'3'-cGAMP 10 ug/mL) was 0.964 ± 0.039; in assay [2] (agonist: LPS 0.1 ug/mL) it was 1.38 ± 0.095; in assay [2] (agonist: MPLA […]) it was 1.19 ± 0.22. For the same compound, in assay [3], the viability score was 1.01 (active).

In the case of `O=C(Cn1ccnc1[N+](=O)[O-])NCCO` [Prestw-649], the values for the NF-kB reporter in assay [1] (setting [4]), in assay [1] (agonist: LPS 0.1 ug/mL) and in assay [1] (agonist: MPLA […]) were 1.09 ± 0.081, 1.01 ± 0.12 and 1.05 ± 0.03, respectively. The IRF reporter in assay [2] (agonist: 3'3'-cGAMP 10 ug/mL) came out at 1.09 ± 0.16; in assay [2] (agonist: LPS 0.1 ug/mL), 0.982 ± 0.11; in assay [2] (agonist: MPLA […]), 0.994 ± 0.15. The viability score in assay [3] is 1 (active).

With `O=C(CN1CCN(c2ccccc2F)C1=O)N1CCCC(Oc2cnccn2)C1` (stereo unspecified), the NF-kB reporter in assay [1] (setting [4]) came to 0.831 ± 0.039; in assay [1] (agonist: LPS 0.1 ug/mL) it was 0.931 ± 0.075; in assay [1] (agonist: MPLA […]), 1.08 ± 0.062. Besides, the IRF reporter worked out at 1.02 ± 0.053 in assay [2] (agonist: 3'3'-cGAMP 10 ug/mL), 1.26 ± 0.27 in assay [2] (agonist: LPS 0.1 ug/mL) and 1.37 ± 0.47 in assay [2] (agonist: MPLA […]). In assay [3], the viability score is 0.965 (active).

Consider `O=C(NC1CCCCC1)N(Cc1cnc2ccccn12)c1ccccc1`, for which the results for the NF-kB reporter in assay [1] (setting [4]), in assay [1] (agonist: LPS 0.1 ug/mL) and in assay [1] (agonist: MPLA […]) were 1.01 ± 0.1, 1.14 ± 0.088 and 1.15 ± 0.059, respectively. The IRF reporter in assay [2] (agonist: 3'3'-cGAMP 10 ug/mL) was found to be 0.997 ± 0.044; in assay [2] (agonist: LPS 0.1 ug/mL), 1.06 ± 0.053; in assay [2] (agonist: MPLA […]), 1.05 ± 0.16. The viability score in assay [3] is 0.995 (active).

With `C[C@@H](O)[C@H]1C(=O)N2C(C(=O)O)=C(SCCNC=N)C[C@H]12` [Prestw-519], the results for the NF-kB reporter in assay [1] (setting [4]), in assay [1] (agonist: LPS 0.1 ug/mL) and in assay [1] (agonist: MPLA […]) were 1.17 ± 0.11, 0.986 ± 0.13 and 0.951 ± 0.036, respectively. The IRF reporter is 0.981 ± 0.043 in assay [2] (agonist: 3'3'-cGAMP 10 ug/mL), 0.96 ± 0.044 in assay [2] (agonist: LPS 0.1 ug/mL) and 0.928 ± 0.092 in assay [2] (agonist: MPLA […]). Also, the viability score in assay [3] was 0.994 (active).

With `CCN(CCO)CCCC(C)Nc1ccnc2cc(Cl)ccc12.O=S(=O)(O)O` (stereo unspecified), the results for the NF-kB reporter in assay [1] (setting [4]), in assay [1] (agonist: LPS 0.1 ug/mL) and in assay [1] (agonist: MPLA […]) were 0.877 ± 0.037, 0.984 ± 0.08 and 1.44 ± 0.24, respectively. For the same compound, the values for the IRF reporter in assay [2] (agonist: 3'3'-cGAMP 10 ug/mL), in assay [2] (agonist: LPS 0.1 ug/mL) and in assay [2] (agonist: MPLA […]) were 0.984 ± 0.049, 1.08 ± 0.28 and 1.15 ± 0.42, respectively. In addition, the viability score in assay [3] is 1 (active).

On to `CS(=O)(=O)c1cccc(C[C@H](NC(=O)c2c(Cl)cc3c(c2Cl)CCN(C(=O)c2ccc4ccoc4c2)C3)C(=O)O)c1`, for which the NF-kB reporter turned out to be 1.12 ± 0.17 in assay [1] (setting [4]), 1.22 ± 0.23 in assay [1] (agonist: LPS 0.1 ug/mL) and 1.97 ± 1.1 in assay [1] (agonist: MPLA […]). Besides, the IRF reporter in assay [2] (agonist: 3'3'-cGAMP 10 ug/mL) was 1.07 ± 0.084; in assay [2] (agonist: LPS 0.1 ug/mL), 1.37 ± 0.41; in assay [2] (agonist: MPLA […]), 1.31 ± 0.1. For the same compound, the viability score in assay [3] is 0.983 (active).

Turning to `CCOC(C#CCN(CC)CC)(c1ccccc1)c1ccccc1.Cl`, the NF-kB reporter in assay [1] (setting [4]) is 0.215 ± 0.018; in assay [1] (agonist: LPS 0.1 ug/mL), 0.353 ± 0.049; in assay [1] (agonist: MPLA […]), 0.424 ± 0.031. Also, the IRF reporter is 0.773 ± 0.051 in assay [2] (agonist: 3'3'-cGAMP 10 ug/mL), 0.813 ± 0.054 in assay [2] (agonist: LPS 0.1 ug/mL) and 1.62 ± 0.4 in assay [2] (agonist: MPLA […]). For the same compound, the viability score in assay [3] is 0.0625 (inactive).

On to `CCC(=O)CC(O)(c1ccccc1)C(F)(F)F` (stereo unspecified), for which the NF-kB reporter in assay [1] (setting [4]) is 1.04 ± 0.099; in assay [1] (agonist: LPS 0.1 ug/mL) it was 0.955 ± 0.19; in assay [1] (agonist: MPLA […]) it was 1.02 ± 0.049. Moreover, the IRF reporter came out at 1.01 ± 0.14 in assay [2] (agonist: 3'3'-cGAMP 10 ug/mL), 0.953 ± 0.061 in assay [2] (agonist: LPS 0.1 ug/mL) and 1.01 ± 0.11 in assay [2] (agonist: MPLA […]). Moreover, the viability score in assay [3] was 0.996 (active).

Regarding `CC1=NN(c2ccc(S(N)(=O)=O)cc2)C(=O)C1=Cc1ccc(C)s1`, the NF-kB reporter in assay [1] (setting [4]) came to 1.09 ± 0.074; in assay [1] (agonist: LPS 0.1 ug/mL) it was 1.08 ± 0.072; in assay [1] (agonist: MPLA […]), 1.33 ± 0.14. For the same compound, the IRF reporter was found to be 0.868 ± 0.033 in assay [2] (agonist: 3'3'-cGAMP 10 ug/mL), 1.86 ± 0.15 in assay [2] (agonist: LPS 0.1 ug/mL) and 1.54 ± 0.14 in assay [2] (agonist: MPLA […]). The viability score in assay [3] was 0.981 (active).

Regarding `CC(C)C(=O)N1CCCc2ccc(NC(=O)COc3ccc4ccccc4c3)cc21`, the NF-kB reporter in assay [1] (setting [4]) came out at 0.867 ± 0.07; in assay [1] (agonist: LPS 0.1 ug/mL) it was 1.44 ± 0.12; in assay [1] (agonist: MPLA […]), 1.31 ± 0.071. Moreover, the figures for the IRF reporter in assay [2] (agonist: 3'3'-cGAMP 10 ug/mL), in assay [2] (agonist: LPS 0.1 ug/mL) and in assay [2] (agonist: MPLA […]) were 0.771 ± 0.075, 1.26 ± 0.092 and 1.54 ± 0.12, respectively. Besides, the viability score in assay [3] is 0.995 (active).

For the compound `CCOC(=O)C1=C(C)NC(C)=C(C(=O)OCC)C1c1ccc(N(C)C)cc1`, the NF-kB reporter in assay [1] (setting [4]) stood at 1.14 ± 0.13; in assay [1] (agonist: LPS 0.1 ug/mL), 1.07 ± 0.071; in assay [1] (agonist: MPLA […]), 1.24 ± 0.069. The figures for the IRF reporter in assay [2] (agonist: 3'3'-cGAMP 10 ug/mL), in assay [2] (agonist: LPS 0.1 ug/mL) and in assay [2] (agonist: MPLA […]) were 0.855 ± 0.16, 1.04 ± 0.095 and 0.94 ± 0.24, respectively. The viability score in assay [3] is 0.996 (active).

As for `CC1=C(C(=O)OC(C)C)C(c2cccc([N+](=O)[O-])c2)C(C(=O)OC2CN(C(c3ccccc3)c3ccccc3)C2)=C(N)N1` (stereo unspecified), the figures for the NF-kB reporter in assay [1] (setting [4]), in assay [1] (agonist: LPS 0.1 ug/mL) and in assay [1] (agonist: MPLA […]) were 1.58 ± 0.068, 1.82 ± 0.15 and 2.56 ± 0.17, respectively. Besides, the IRF reporter in assay [2] (agonist: 3'3'-cGAMP 10 ug/mL) turned out to be 0.36 ± 0.021; in assay [2] (agonist: LPS 0.1 ug/mL), 1.66 ± 0.24; in assay [2] (agonist: MPLA […]), 2.12 ± 0.44. For the same compound, the viability score in assay [3] was 0.902 (active).

The values are drawn from the supplement of paper PMC10646978.
